# According to PubChem BioAssay (NCATS):
# “And” between values parts separate entries of the source, which are not always exact repeats. Equal values may be shown once. Records with an inconclusive call do not appear. Entries that show only a call come without a potency. The source made the active and inactive calls. Unless noted, the call rests on the fitted dose curve; in most records, active means well fitted curve in the direction sought with a large enough effect in the repeat runs; inconclusive means weak or mixed curves; inactive means no such curve, though single readings can be large; an effect the other way counts as inactive or inconclusive.
# Columns and labels:
# [1] = biological target: Calcium and integrin-binding protein 1 (Homo sapiens) (UniProt Q99828); test: Primary qHTS for Identification of Calcium Integrin Binding Protein 1 (CIB1) Competitor (AID 1508620; active means well fitted curve in the direction sought with a large enough effect; an effect the other way counts as inactive or inconclusive;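 further: GST tagged CIB1 binding a fluorescein labelled alphaIIb integrin peptide tracer; top concentration of the series differs between compounds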)
# Procedure, shortened: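 Fluorescence polarization competition: CIB1-GST (1 uM final) preincubated with compound 15 min at room temperature, then FITC-labeled alphaIIb peptide (100 nM final) added for another 15 min. Polarization read at Ex 480/Em 540.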
# [2] = biological target: Cytochrome P450 2D6 (Homo sapiens) (UniProt P10635); test: Cytochrome P450 family 2 subfamily D member 6 (CYP2D6) small molecule antagonists: luciferase biochemical (cell-free) qHTS assay (AID 1645840); further: nearly all actives have a fitted effect of over 55% in size; further: potency means the concentration at half of the fitted maximal effect
# Procedure, shortened: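 P450-Glo luminescent screen: recombinant CYP2D6 enzyme–proluciferin substrate mix preincubated with compound 10 min at room temperature, then NADPH regeneration added for 1 h at room temperature. Detection reagent added for 20 min; luciferin light read as relative luminescence units.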
# [3] = biological target: Cytochrome P450 3A4 (Homo sapiens) (UniProt P08684); test: Cytochrome P450 family 3 subfamily A member 4 (CYP3A4) small molecule antagonists: luciferase qHTS assay (AID 1645841); further: nearly all actives have a fitted effect of over 45% in size
# Procedure, shortened: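 P450-Glo CYP3A4 enzyme with proluciferin substrate was preincubated with DMSO-dissolved compounds for 10 min at room temperature. NADPH regeneration solution started a 1 h reaction. Detection reagent stopped it, and luminescence was read after 20 min.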
# [4] = biological target: Cytochrome P450 2C9 (Homo sapiens) (UniProt P11712); test: Cytochrome P450 family 2 subfamily C member 9 (CYP2C9) small molecule antagonists: luciferase biochemical (cell-free) qHTS assay (AID 1645842); further: nearly all actives have a fitted effect of over 55% in size; further: potency means the concentration at half of the fitted maximal effect
# Procedure, shortened: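 Luminescence, after 20 min with luciferin detection reagent, reflected CYP2C9 turnover during a 1 h NADPH-driven reaction at 37C. Enzyme-substrate mix contained 0.4% bovine serum albumin and was preincubated with compound 10 min at room temperature.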
# [5] = Primary qHTS for inhibitors of nuclear receptor binding SET domain protein 2 (NSD2) in an isogenic RCH-ACV NSD2 p.E1099K mutant (9B) (AID 1645876; active means well fitted curve in the direction sought with a large enough effect; an effect the other way counts as inactive or inconclusive; further: nearly all actives have a fitted effect of over 70% in size; further: potency means the concentration at half of the fitted maximal effect)
# [6] = Primary qHTS for inhibitors of nuclear receptor binding SET domain protein 2 (NSD2) in an RCH-ACV wild type WT cells (2C) (AID 1645877; active means well fitted curve in the direction sought with a large enough effect; an effect the other way counts as inactive or inconclusive; further: potency means the concentration at half of the fitted maximal effect; nearly all actives have a fitted effect of over 70% in size)
# Sequence of Cytochrome P450 2D6 (Homo sapiens) (P10635 whole entry, looked up): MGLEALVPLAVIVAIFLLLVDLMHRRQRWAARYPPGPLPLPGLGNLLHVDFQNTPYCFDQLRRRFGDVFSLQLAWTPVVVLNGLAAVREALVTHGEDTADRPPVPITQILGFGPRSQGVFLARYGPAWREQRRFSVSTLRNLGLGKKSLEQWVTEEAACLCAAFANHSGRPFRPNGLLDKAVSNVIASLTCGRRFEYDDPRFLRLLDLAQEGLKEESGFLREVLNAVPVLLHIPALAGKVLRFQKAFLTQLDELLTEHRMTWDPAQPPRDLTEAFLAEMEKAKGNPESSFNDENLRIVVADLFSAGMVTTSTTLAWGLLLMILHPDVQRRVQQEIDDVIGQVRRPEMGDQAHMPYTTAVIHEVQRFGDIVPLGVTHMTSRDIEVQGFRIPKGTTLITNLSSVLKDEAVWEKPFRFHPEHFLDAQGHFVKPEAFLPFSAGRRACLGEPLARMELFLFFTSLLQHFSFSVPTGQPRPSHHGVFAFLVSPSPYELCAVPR
# Sequence of Calcium and integrin-binding protein 1 (Homo sapiens) (Q99828 whole entry, looked up): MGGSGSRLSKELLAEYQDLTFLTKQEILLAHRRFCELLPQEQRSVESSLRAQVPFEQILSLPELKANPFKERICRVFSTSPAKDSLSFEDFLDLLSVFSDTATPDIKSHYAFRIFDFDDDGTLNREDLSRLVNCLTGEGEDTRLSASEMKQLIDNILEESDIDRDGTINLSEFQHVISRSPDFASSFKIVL
# Sequence of Cytochrome P450 2C9 (Homo sapiens) (P11712 whole entry, looked up): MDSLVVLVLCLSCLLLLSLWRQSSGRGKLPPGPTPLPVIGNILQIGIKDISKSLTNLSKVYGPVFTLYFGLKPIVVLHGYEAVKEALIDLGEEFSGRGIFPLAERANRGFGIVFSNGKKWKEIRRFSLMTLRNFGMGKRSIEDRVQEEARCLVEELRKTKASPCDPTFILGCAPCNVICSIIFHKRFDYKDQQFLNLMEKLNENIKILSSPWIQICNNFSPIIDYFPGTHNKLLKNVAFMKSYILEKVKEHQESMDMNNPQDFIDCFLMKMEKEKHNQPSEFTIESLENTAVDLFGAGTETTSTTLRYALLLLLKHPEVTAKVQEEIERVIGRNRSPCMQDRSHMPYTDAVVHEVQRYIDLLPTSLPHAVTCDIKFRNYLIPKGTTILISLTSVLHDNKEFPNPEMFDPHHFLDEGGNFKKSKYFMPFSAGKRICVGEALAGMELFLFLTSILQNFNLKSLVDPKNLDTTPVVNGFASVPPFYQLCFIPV
# Sequence of Cytochrome P450 3A4 (Homo sapiens) (P08684 whole entry, looked up): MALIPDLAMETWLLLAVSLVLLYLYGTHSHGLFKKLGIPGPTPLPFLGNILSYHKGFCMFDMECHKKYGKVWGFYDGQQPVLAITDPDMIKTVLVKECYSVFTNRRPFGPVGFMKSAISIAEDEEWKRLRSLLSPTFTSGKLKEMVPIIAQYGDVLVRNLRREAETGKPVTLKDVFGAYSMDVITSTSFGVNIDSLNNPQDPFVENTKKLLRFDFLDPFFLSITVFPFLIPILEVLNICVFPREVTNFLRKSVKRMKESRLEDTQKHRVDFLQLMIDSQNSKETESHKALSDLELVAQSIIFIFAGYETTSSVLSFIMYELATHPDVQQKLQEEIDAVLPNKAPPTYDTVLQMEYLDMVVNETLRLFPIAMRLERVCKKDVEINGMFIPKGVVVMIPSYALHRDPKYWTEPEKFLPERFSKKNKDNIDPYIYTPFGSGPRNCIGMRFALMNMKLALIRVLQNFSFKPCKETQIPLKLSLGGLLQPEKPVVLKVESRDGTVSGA
compound,measurement,setting,value
CN(C)[C@@H]1CCc2[nH]c3ccc(NC(=O)c4ccc(F)cc4)cc3c2C1,Potency,[1],inactive
same,Potency,[2],inactive
CN(C)c1cccc(Oc2cnc(Nc3cccc(O)c3)nc2)c1,Potency,[1],inactive
same,Potency,[2],21.3 µM (active)
O=C(N[C@H]1CCN(C(=O)c2cc(C(F)(F)F)cc(C(F)(F)F)c2)[C@H](Cc2ccc(Cl)cc2)C1)c1ccnc2ccccc12,Potency,[1],inactive
same,Potency,[2],inactive
COc1cc(N(C)CCN(C)C)c(N)cc1Nc1nccc(-c2cn(C)c3ccccc23)n1,Potency,[1],inactive
same,Potency,[2],19 µM (active)
CCC(C)c1ccc(NC(=O)Cn2cnc3c2c(=O)n(C)c(=O)n3C)cc1 (stereo unspecified),Potency,[1],inactive
same,Potency,[2],inactive
CCN(CC)CCCS(=O)(=O)N[C@H](CCc1ccccc1)c1nc(Cc2ccc(Br)cc2)no1,Potency,[1],inactive
same,Potency,[2],6.01 µM (active)
CC1(C)OC[C@H](NC(=O)Nc2ccc(Br)cc2Br)[C@H](c2ccccc2)O1,Potency,[1],inactive
same,Potency,[2],inactive
NS(=O)(=O)c1ccc(N2CCN(CC[C@@H]3OCCc4ccccc43)CC2)cc1,Potency,[1],inactive
same,Potency,[2],23.9 µM (active)
same,Potency,[3],inactive
same,Potency,[4],inactive
same,Potency,[5],inactive
O=[N+]([O-])c1cn2c(n1)OC[C@@H](OCc1ccc(-c3ccc(OC(F)(F)F)cc3)nc1)C2,Potency,[1],inactive
same,Potency,[2],inactive
CC[C@H](C(=O)Nc1ccccc1N1CCCC1)c1ccccc1,Potency,[1],inactive
same,Potency,[2],9.52 µM (active)
Nc1nc(OCc2cc(Br)cs2)c2[nH]cnc2n1,Potency,[1],inactive
same,Potency,[2],6.74 µM (active)
Cc1cc(F)ccc1-c1nc(NCCN=C(N)NC#N)nc2c1ccc(=O)n2-c1c(F)cccc1F,Potency,[1],inactive
same,Potency,[2],19 µM (active)
CCNC(=O)N1CCCN(c2ccc(C(=O)NCCc3ccc(Cl)cc3Cl)cc2NC(=O)c2cccc(Cl)c2)CC1,Potency,[1],inactive
same,Potency,[2],4.77 µM (active)
Nc1ncnc2c1c(-c1ccc(Cl)cc1)nn2-c1cccc(-c2cnnn2Cc2cccc(-c3ccccc3)c2)c1,Potency,[1],inactive
same,Potency,[2],inactive
same,Potency,[4],536 nM (active)
O=c1[nH]c([C@@H]2CCCN2)nc2c1oc1ccc(Cl)cc12,Potency,[1],inactive
same,Potency,[2],inactive
same,Potency,[3],inactive
same,Potency,[4],inactive
same,Potency,[5],9.16 µM (active)
same,Potency,[6],4.59 µM (active) and 10.5 µM (active)
COc1ccc([C@H](Cc2ccncc2)c2ccccc2)cc1OC1CCCC1,Potency,[1],inactive
same,Potency,[2],12 µM (active)
same,Potency,[4],425 nM (active)
